Data published in PubChem BioAssay AID1159580 (chemical genetic matrix, 2015).
About 2,000 (36%) of roughly 5,500 compounds were called active. Inconclusive results (about 18%) are left out. No stated cut-off is given here; in the data, active means normalized growth mostly below about 0.91 (no sharp cut-off); inconclusive means no clear call, values can overlap the other calls; inactive means mostly above about 0.92. Some of the results follow.

Assay: chemical genetic growth profiling, strain panel (AID 1159580);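 further: tested at 20 µM; growth read once vehicle control cultures reached saturation at 30 °C; 1 = growth at the plate median or of vehicle wells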
Details: S. cerevisiae deletion strains, growth OD
[1] = locus YAL013W, strain DEP1, stronger effect = lower value
[2] = locus YGR078C, strain PAC10, stronger effect = lower value
[3] = locus YHR030C, strain SLT2, stronger effect = lower value
[4] = locus YJR075W, strain HOC1, stronger effect = lower value
[5] = locus YNL128W, strain TEP1, stronger effect = lower value
[6] = locus YNL153C, strain GIM3, stronger effect = lower value
[7] = locus YNL322C, strain KRE1, stronger effect = lower value
[8] = locus YPL241C, strain CIN2, stronger effect = lower value
[9] = locus YAL040C, strain CLN3, stronger effect = lower value
[10] = locus YCL061C, strain MRC1 (second series), stronger effect = lower value
[11] = locus YDR363W, strain ESC2, stronger effect = lower value
[12] = locus YER002W, strain NOP16, stronger effect = lower value
[13] = locus YNL175C, strain NOP13, stronger effect = lower value
[14] = locus YNL197C, strain WHI3, stronger effect = lower value
[15] = locus YNL224C, strain SQS1, stronger effect = lower value
[16] = locus YOR083W, strain WHI5 (second series), stronger effect = lower value

Measured: normalized growth

Cc1cccc(C)c1N=C1SCCS1
inactive: [1] 1 | locus YBR229C, strain ROT2, stronger effect = lower value 0.99 | locus YCL061C, strain MRC1, stronger effect = lower value 0.982 | locus YDL101C, strain DUN1, stronger effect = lower value 0.986 | locus YDL134C, strain PPH21, stronger effect = lower value 1.02 | locus YDR150W, strain NUM1, stronger effect = lower value 0.902 | locus YEL061C, strain CIN8, stronger effect = lower value 1.01 | [2] 0.99 | locus YGR229C, strain SMI1, stronger effect = lower value 0.997 | [3] 0.929 | locus YHR087W, strain rtc3, stronger effect = lower value 0.988 | locus YJR043C, strain POL32, stronger effect = lower value 0.995 | [4] 0.996 | locus YKL190W, strain CNB1, stronger effect = lower value 1 | locus YLR039C, strain RIC1, stronger effect = lower value 0.941 | locus YLR058C, strain SHM2 (second series), stronger effect = lower value 0.996 | locus YLR085C, strain ARP6, stronger effect = lower value 0.99 | locus YLR262C, strain YPT6, stronger effect = lower value 0.978 | locus YML094W, strain GIM5, stronger effect = lower value 0.978 | locus YMR219W, strain ESC1, stronger effect = lower value 0.996 | locus YMR263W, strain SAP30, stronger effect = lower value 0.934 | locus YMR307W, strain GAS1, stronger effect = lower value 0.93 | [5] 1 | [6] 0.966 | locus YNL298W, strain CLA4 (second series), stronger effect = lower value 0.99 | [7] 0.988 | locus YNR030W, strain Alg12, stronger effect = lower value 1 | locus YPL055C, strain LGE1, stronger effect = lower value 0.906 | [8] 0.865 | locus YPR135W, strain CTF4, stronger effect = lower value 0.887

CN(C)CCC(c1ccc(Cl)cc1)c1ccccn1 (stereo not drawn)
inactive: [9] 0.987 | [10] 0.999 | [11] 0.993 | [12] 0.987 | [2] 1.01 | [3] 0.962 | locus YHR079C, strain IRE1, stronger effect = lower value 0.97 | locus YJL095W, strain BCK1, stronger effect = lower value 0.999 | locus YJR066W, strain TOR1, stronger effect = lower value 0.927 | [4] 0.991 | locus YLR113W, strain HOG1, stronger effect = lower value 1.01 | [6] 0.998 | [13] 1 | locus YNL183C, strain NPR1, stronger effect = lower value 0.941 | [14] 1.03 | [15] 1.01 | [7] 0.992 | [16] 1.01 | locus YOR231W, strain MKK1, stronger effect = lower value 0.971 | [8] 0.998 | locus YPL256C, strain CLN2, stronger effect = lower value 0.94

Cc1cccc(C)c1OCC(N)C(C)C (stereo not drawn)
inactive: [1] 1.01 | [9] 0.995 | [10] 1 | [11] 0.999 | [12] 0.998 | [4] 1.01 | [5] 0.988 | [6] 1.02 | [13] 1.02 | [14] 1 | [15] 0.998 | [16] 1
